Test results from PubChem BioAssay AID1565 (Sanford-Burnham Center for Chemical Genomics, 2009).
The whole screen tested about 290,000 compounds, of which about 3,200 (1.1%) were called active. The full list was thinned out, with actives kept by preference. Unmarked numbers belong to inactive results. No stated cut-off is given here; in the data, active means inhibition above about 60%; inactive means the rest.

Target: Phosphoethanolamine/phosphocholine phosphatase (Homo sapiens) (UniProt Q8TCT1)
Test: PubChem AID 1565
Conditions: recombinant PHOSPHO1, absorbance phosphatase assay; at 13.3 µM; hits give high values

Sequence of Phosphoethanolamine/phosphocholine phosphatase (Homo sapiens) (Q8TCT1 whole entry, looked up): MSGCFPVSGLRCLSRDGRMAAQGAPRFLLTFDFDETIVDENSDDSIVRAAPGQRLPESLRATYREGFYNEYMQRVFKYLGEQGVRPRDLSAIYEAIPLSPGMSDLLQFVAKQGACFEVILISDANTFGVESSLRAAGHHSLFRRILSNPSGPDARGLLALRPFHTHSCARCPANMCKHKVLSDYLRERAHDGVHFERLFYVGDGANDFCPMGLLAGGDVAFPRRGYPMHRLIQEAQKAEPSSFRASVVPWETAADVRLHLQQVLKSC

| SMILES | inhibition |
| --- | --- |
| S=c1[nH]nc(CSCc2ccc(Cl)cc2Cl)n1-c1ccccc1 | 34.7% |
| C=CCn1c(CSc2nc3ccccc3s2)nnc1SCC(=O)NCc1ccco1 | 89.7% (active) |
| COC(=O)C1CCCCN1C(=O)c1ccc(OC2CCN(C(C)=O)CC2)c(OC)c1 (centres undefined) | 57.6% |
| CCn1c(SCC(=O)c2ccc3ccccc3c2)nnc1-c1cccs1 | 17.7% |
| CCCCCCC(=O)Nc1nc(C)c(-c2csc(Nc3cccc(OC)c3)n2)s1 | 104% (active) |
| O=C(CSc1nnc(-c2cccs2)n1-c1ccccc1)NCc1ccco1 | 14.6% |
| COc1ccc(CCNC(=O)CN2C(=O)CCSc3ccccc32)c(OC)c1 | 6.9% |
| Cc1ccccc1-c1n[nH]c(=S)n1/N=C/c1ccc(-c2ccccc2Br)o1 | -60.1% |
| COc1ccc(CC(=O)N[C@@H](CCSC)c2nc3ccccc3[nH]2)cc1 | 12.4% |
| CC(=O)c1cc(C#N)c(SCC(=O)Nc2nccs2)nc1C | 28.8% |
| Cc1ccc(-c2n[nH]c(=S)n2/N=C/c2cc3c(cc2[N+](=O)[O-])OCO3)cc1 | 99.7% (active) |
| O=C(CSc1nnc(-c2cccnc2)n1CCc1ccccc1)NCc1ccccc1 | 1.5% |
| CC(C)C[C@@H](N)c1nnc(SCC(=O)c2ccc(Cl)cc2)o1 | 81.6% (active) |
| CN(CC(=O)Nc1ccccc1C(F)(F)F)C(=O)Cc1ccccc1F | 18.7% |
| CCOc1ccc(C(C)=O)cc1CSc1nnc(-c2ccncc2)n1CCOC | -31.5% |
| Cn1c(SCc2ccc(F)cc2)nnc1-c1ccncc1 | 35.1% |
| O=C(Cc1ccccc1)NNS(=O)(=O)c1ccc([N+](=O)[O-])cc1 | 6.7% |
| COC(=O)c1ccc(S(=O)(=O)N2CCc3ccccc3C2)cc1 | 44.4% |
| Cc1[nH]c(C)c(S(=O)(=O)N2CCN(c3cccc(C(F)(F)F)c3)CC2)c1C(=O)N1CCCCC1 | 42.6% |
| O=C(CCN1C(=O)C2C3CCC(C3)C2C1=O)Nc1ccc(Cl)cc1Cl (centres undefined) | 26.6% |
| CCc1ccc(NC2Nc3cc(C)nn3S2)cc1 (centres undefined) | -1% |
| Cc1noc(C)c1CSCC(=O)N(CCC(C)C)c1c(N)n(Cc2ccccc2)c(=O)[nH]c1=O | 9.8% |
| Cc1cccc(C)c1NC(=O)C(Cl)C(=O)c1ccccc1 (centres undefined) | 20% |
| CCCCn1c(SCC(=O)N2CCC(C(=O)OCC)CC2)nc2cc(S(N)(=O)=O)ccc21 | 1.5% |

| SMILES | inhibition |
| --- | --- |
| CCn1c(SCCC(C)C)nnc1-c1c[nH]c2ccccc12 | 0.7% |
| CCn1c(Cc2ccccc2)nnc1SCc1nc2ccccc2c(=O)[nH]1 | 6.3% |
| Cn1c(-c2sc3cc(C(F)(F)F)cnc3c2-c2ccccc2)n[nH]c1=S | 96.2% (active) |
| Nc1ccc(-c2nnc(-c3ccccc3)o2)cc1 | 4.2% |
| Cc1onc(-c2ccccc2)c1C(=O)NNC(=S)NC(=O)c1ccc(F)cc1 | -4.5% |
| Cc1cc(=O)[nH]c(SCC(N)=O)c1C#N | -7.4% |
| CC(=O)Nc1cccc(/C(C)=N/NC(=O)c2ccccc2Cl)c1 | 16.2% |
| CC(=O)Nc1ccc(N2C(=O)CC(Sc3nccc(C)n3)C2=O)cc1 (centres undefined) | 19.2% |
| CCOC(=O)C1=C(CN2CCc3ccccc32)NC(=O)NC1c1ccc(Cl)cc1 (centres undefined) | 18.7% |
| Cc1ccc(C)c(NC(=S)NNC(=S)Nc2ccc(C(C)C)cc2)c1 | -6.1% |
| O=C(Nc1ccc([N+](=O)[O-])cc1)OCCc1ccccn1 | 17.9% |
| Clc1cccc(CN2COc3c(cc(Cl)c4cccnc34)C2)c1 | -4% |
| CC(C)CCNC(=O)c1ccc2c(Cl)c3c(nc2c1)CCC3 | 23.9% |
| CCOC(=O)c1c(N)sc(C(C)=O)c1C | 33% |
| O=C(CN1CCN(c2ccccc2)CC1)Nc1ccc(F)cc1 | 27% |
| O=C(Cn1c(NCCO)nc2ccccc21)c1ccc(Cl)cc1Cl | 23.3% |
| Cc1cc(=O)[nH]c(S)c1C#N | 71.4% (active) |
| CSCCC(NC(=O)COc1ccccc1)C(=O)OCC(=O)c1cc2ccccc2o1 (centres undefined) | 0.2% |
| CC(Oc1ccc2ccccc2c1)C(=O)NNC(=S)NC(=O)c1ccco1 (centres undefined) | 96.9% (active) |
| COc1ccc(O)c(/C=N/N=C/c2cccc([N+](=O)[O-])c2)c1 | 4.2% |
| Cc1c2cnn(CC(=O)NCc3ccccn3)c(=O)c2c(C)n1Cc1ccc(Cl)cc1 | -9% |
| O=C(CSc1nnc2c(n1)[nH]c1ccccc12)NC1CCCCC1 | 3.6% |
| CCOC(=O)c1c(-n2cnnn2)sc(C)c1C | 98.7% (active) |
| Cn1cc(S(=O)(=O)Nc2ccc(Cl)cc2Cl)c(=O)n(C)c1=O | 20.2% |

| SMILES | inhibition |
| --- | --- |
| CSCCC(NC(=O)c1ccco1)C(=O)OCC(=O)Nc1ncc(Cl)c(C)c1Cl (centres undefined) | 63.8% (active) |
| CCc1ccc(NC(=O)C(=O)NNC(=O)c2cccs2)cc1 | 44.9% |
| Cc1cccc(NS(=O)(=O)c2ccc(-c3cnc(C4CC4)o3)cc2)c1 | 36.8% |
| Cc1ccc(OCc2n[nH]c(=S)n2-c2ccccc2)cc1 | 60.9% (active) |
| COC(=O)c1ccccc1SC1CC(=O)N(c2cccc(C)c2)C1=O (centres undefined) | -11.7% |
| CCOc1cc(C(=S)N2CCOCC2)ccc1O | 96.3% (active) |
| Cc1cccc(CNS(=O)(=O)c2ccc(-c3cnc(C4CC4)o3)cc2)c1 | 32.9% |
| O=C1CCC(C(=O)N2CCC(O)(c3ccccc3)CC2)CN1CCc1ccccc1 (centres undefined) | 51.4% |
| N#Cc1c(-c2ccccc2)cc(-c2ccccc2)nc1SCC(=O)O | -12.1% |
| CCOc1ccc(S(=O)(=O)Nc2ccc(S(=O)(=O)Nc3cc(OC)ccc3OC)cc2)cc1 | -2.6% |
| Cc1cc(C)c(OCC(=O)N/N=C/c2ccco2)c(C)c1 | -1.4% |
| O=C(CSc1nnc(-c2cccs2)n1Cc1ccccc1)N1CCc2ccccc2C1 | 78.3% (active) |
| Cc1onc(C(=O)NN)c1C(=O)N1CCN(C(c2ccccc2)c2ccccc2)CC1 | -25.8% |
| N#Cc1c(N2CCCCC2)nc(N)c2c(N)nc(SCC(=O)O)cc12 | 60.8% (active) |
| COc1ccc(C2CC(=O)NC(=O)C2)cc1 | 22.9% |
| COc1ccc(/C=N/NC(=O)C2CC2)c(OC)c1OC | 21.2% |
| O=C(c1ccc(S(=O)(=O)N2CCOCC2)cc1)N1CCN(c2ccccc2)CC1 | 7.1% |
| Cc1ccc(NC(=O)C2CCCN2C(=O)OCc2ccccc2)cc1C (centres undefined) | 22.6% |
| CCOC(=O)c1sc(=S)n2c1[nH]c(=O)c1ccc(C(=O)OC)cc12 | 98.7% (active) |
| O=C(NCCCc1ccccc1)C(=O)c1c[nH]c2ccccc12 | 38.2% |
| CCCNC(=O)C(=O)Nc1cc2c3c(c1)CCC(=O)N3CCC2 | 54.7% |
| Cc1ccc(NC(=S)N/N=C2/CCCc3c(C)cc(C)cc32)cc1 | 85.8% (active) |
| C/C=C(/C)C(=O)OC1Cc2c(ccc3ccc(=O)oc23)OC1(C)C (centres undefined) | 8.5% |
| CC(C)Cc1nnc(NC(=O)CN2C(=O)NC3(CCCCC3)C2=O)s1 | 24% |

| SMILES | inhibition |
| --- | --- |
| CCCc1ccc(OCCNC(=O)c2ccco2)cc1 | 41.8% |
| COc1ccccc1-c1cnn2c(N3CCOCC3)cc(C)nc12 | 38.1% |
| COc1cc(/C=C2\SC(=S)N(Nc3ncc(C(F)(F)F)cc3Cl)C2=O)cc(OC)c1OC | 71.2% (active) |
| O=C(NCCOc1cccnc1)c1ccc(OC2CCN(Cc3ccccn3)CC2)cc1 | 13.7% |
| Cn1c(-c2sccc2OCc2cccc(C(F)(F)F)c2)n[nH]c1=S | 36.7% |
| Cc1c(S(=O)(=O)NC(C)c2ccccc2)c(=O)n(C)c(=O)n1C (centres undefined) | -5.4% |
| CC(C)(CNC(=O)c1ccc(Cl)c(S(=O)(=O)N2CCc3ccccc3C2)c1)N1CCOCC1 | 38.5% |
| Oc1c(C(c2cccs2)N2CCN(c3ccc(F)cc3)CC2)sc2ncnn12 (centres undefined) | 19.3% |
| CC(C)(C)c1ccc(SCCc2ccncc2)cc1 | 13.8% |
| c1ccc(CN2CCC(N=C3NN=C(c4ccc5c(c4)OCCO5)CS3)CC2)cc1 | 12.7% |
| Fc1ccc(/C=N/n2c(COc3ccccc3)n[nH]c2=S)cc1 | 5.5% |
| COc1ccc(Cc2n[nH]c(=S)n2NC(=O)Nc2ccc(C)cc2)cc1 | 36.2% |
| Cc1cnc(NC(=O)c2ccc(Cl)nc2)s1 | -16.6% |
| CC(NC(=O)CSc1nc2c(cc1C#N)CN(C)CC2)c1ccccc1 (centres undefined) | 95.3% (active) |
| O=c1/c(=C/c2ccc(CNS(=O)(=O)c3ccccc3)o2)sc2n1CCN=2 | 97.8% (active) |
| CCCc1nn2c(=O)cc(CSCC(=O)Nc3cccc(C)c3)nc2s1 | 24% |
| COc1ccccc1NC(=O)C1CCCN1S(=O)(=O)c1ccc(Cl)cc1 (centres undefined) | 0% |
| CCOc1ccc2c(c1)c(=O)c(S(=O)(=O)c1ccc(C)cc1)cn2CC | 47.5% |
| O=C(CNC(=O)c1ccccc1)NCC(=O)OCc1ccc(Cl)cc1 | 62.3% (active) |
| Cc1nc([N+](=O)[O-])nn1C12CC3CC(CC(Br)(C3)C1)C2 | 93% (active) |
| O=C(/C=C/c1cccc(C(F)(F)F)c1)N1CCN(c2ccccn2)CC1 | 23.3% |
| CCOc1ccc(C(C(=O)NCCOC)N(CCOC)C(=O)CCC(=O)Nc2ccccn2)cc1 (centres undefined) | 1.5% |
